The record followed here is ChEMBL document CHEMBL4513216, “Probing the Open Global Health Chemical Diversity Library for Multistage-Active Starting Points for Next-Generation Antimalarials” (ACS Infect Dis, 2020).

SMILES strings stand for the structures. Out of some 69,000 compounds screened, about 8,600 (12%) showed an effect of 50% or more. This excerpt belongs to a sample that is enriched for strong results.

This assay concerns Plasmodium berghei. Nature of the assay: Screen against P. berghei liver stage (PbLuc), transformed with Luciferase, at 10uM. It is filed as functional, HepG2. As to conditions: tested at 10 uM.
For `CC(C)(C)c1coc([C@@H]2COCCN2Cc2ccccn2)n1`, the INHIBITION turned out to be -37.4%.
Regarding `OCC1(NCc2cnc(-c3cccs3)s2)CCOCC1`, the INHIBITION is listed as 0.0944%.
With `CC(C)c1nccc(CN2CCC(c3nc4ccccc4n3C)CC2)n1`, the INHIBITION is given as 52.6%.
Take `CNC(=O)[C@H]1C[C@@H]2CCN(c3nnc(C)s3)C[C@@H]2O1`: the INHIBITION was 21.8%.
As for `O=C(c1cc(Cl)c2c(c1)OCO2)N1CCN(c2ncccn2)CC1`, the INHIBITION amounted to 15.4%.
With `CCc1ccc(S(=O)(=O)Nc2cn(C)cc(Br)c2=O)cc1`, the INHIBITION amounted to 25.3%.
As for `Cc1cc(C)c2cc(CNCc3ccccc3)c3nn(C)c(=O)n3c2c1`, the figure is 73.4%; as for `Cc1ccc(CNC(=O)CN2CCN(CC(O)c3ccco3)CC2)cc1` (stereo not given), -1.58%; as for `CCO[C@H]1C[C@@H](O)C12CCN(C1CCN(c3ccccc3)CC1)CC2`, 25.8%.
In the case of `Cc1nn(C)c(C)c1C1CCCN1c1ncnc2sccc12` (stereo not given), the INHIBITION was 70.5%.
Then `c1cncc(-c2noc(CN3CCCC3Cn3cccn3)n2)c1` (stereo not given), with -9.37%; and `NC(=O)CCC1CCCN(c2ccc3c(Cl)ccnc3c2F)C1` (stereo not given), with 38%.
In the case of `Cc1ccc(S(=O)(=O)NC[C@H]2OC[C@@H](NCc3ccccc3)[C@@H]2O)cc1`, the INHIBITION was 20.7%.
On to `COC(=O)CCn1ccc(=O)c2ccccc21`, for which the INHIBITION is given as 20.9%.
Consider `Cc1nn(C)c(Cl)c1C1CCCN1C(=O)c1ccc2c(c1)COC2` (stereo not given), for which the INHIBITION is given as 7.12%.
In the case of `CCCc1cc(CNc2cc(CCC)nc3ccnn23)on1`, the INHIBITION came to 53.5%.
As to `c1cnc(N2CCCC3(CCN(Cc4ccncc4)C3)C2)nc1` (stereo not given), the INHIBITION was found to be 42.6%.
For `Cc1cccc(CN2C[C@@H]3CN(C(=O)c4ccnnc4)C[C@@H]3C2=O)c1`, the INHIBITION is 4.61%.
On to `O=C(c1ccnn1COc1ccc(Cl)cc1)N1CCOCC1`, for which the INHIBITION turned out to be 50.8%.
In the case of `Cc1ncnc2c1CCN(C(=O)c1cccnc1)CC2`, the INHIBITION came to -2.17%.
For `Nc1nc(N)c2c(n1)OC1(CCN(C(=O)CC3CCCCN3)CC1)C2` (stereo not given), the INHIBITION is recorded as 26.95%.
As for `COCCN(CCOC)C(=O)Nc1cc(C(F)(F)F)c[nH]c1=O`, the INHIBITION came out at 12.7%.
Consider `COCCN(C)c1ccc(NCc2cccnc2)nc1`, for which the INHIBITION is 15.1%.
In the case of `Cc1n[nH]c2nc(-c3ccccc3O)cc(C(=O)O)c12`, the INHIBITION turned out to be 7.09%.
For `Cn1cncc1-c1nnc([C@H]2CCN(Cc3ncc[nH]3)C2)o1`, the INHIBITION stood at 69.6%.
As for `CCc1cnc(CNC(=O)NCCc2ccc(O)cc2)s1`, the figure is 71.1%; as for `Cc1cc(C)n(CC2CN(Cc3cc(C)on3)CCO2)n1` (stereo not given), 16%; as for `CCn1ncc2c1C(COC)CN(S(=O)(=O)N(C)C)C2` (stereo not given), 10%.
As for `CNC(=O)NC(=O)C(C)N1CCN(c2ccc(C#N)cc2F)CC1` (stereo not given), the figure is 11.8%; as for `N#Cc1cccc(CN2C[C@@H]3CN(c4ncccn4)C[C@@H]3C2)c1`, 8.66%.
